The source of these data is ChEMBL document CHEMBL3988442, “University of Dundee, Small-Polar-MMV Screening Library” (2021).

For the first assay, the species on record is Homo sapiens. The assay can be described thus: To identify inhibition of the IFN signalling (Jak-Stat) pathway via expression of an eGFP reporter gene under the control of an IFN-stimulated response element (ISRE) containing MxA promoter. On the set-up: scale not given: direction of the effect not stated beside the values. In kind it is functional. As to conditions: 30 µM.
For the compound `CC(=O)N1CCCN(Cc2csc(-c3ncccn3)n2)CC1`, the Percent Effect was found to be 12%.
Turning to `O=C(NCCc1ccn(-c2ccccc2)n1)N1CCC1`, the Percent Effect worked out at 4.57%.
On the same count and under the same terms, the value for `O=C(NC1CC1)[C@H]1C[C@@H]2CCN(CCc3ccccc3)C[C@H]2O1` was 4.51%.
Take `CC1c2ncc(CN3CCN(C)CC3)n2CCN1CC1CC1` (stereo not drawn): the Percent Effect is -3.72%.
With `O=S(=O)(c1cccs1)N1CC[C@H](O)[C@@H]1Cc1ccncc1`, the Percent Effect is -0.0803%.
Turning to `COCc1nc2cc(NCc3ccncc3)ccc2o1`, the Percent Effect was -8.66%.
Same read-out and setting: the value for `CCn1cc(CN(C)C(=O)c2cccc(CCC(C)(C)O)c2)cn1` was 9.2%; that for `COCCCNC(=O)CCn1nc(C)c2ccccc21` was 2.4%; that for `CCc1nc(CN2CCCC(NCc3ccc(C(N)=O)cc3)C2)no1` (stereo not drawn) was 12.3%.
On the same count and under the same terms, with `CCS(=O)(=O)N1CCO[C@H]2[C@H](OCCCn3cccn3)CC[C@@H]21` the figure was -0.821%.
With `Cc1nccn1C1CCCN(C(=O)c2ccc3c(c2)COC3)C1` (stereo not drawn), the Percent Effect is -3.77%.
On the same count and under the same terms, with `Cc1cc(C)n(-c2ccc(CNCc3ccc(OC(C)C)cc3)cn2)n1` the figure was 20.5%.
Still for that read-out and setting: with `CCc1nc(C2CCCN2Cc2nc3ccccc3o2)no1` (stereo not drawn) the figure was -1.25%; with `CC(C)N1CCC(Cc2cc(-c3ccccc3C(=O)O)ncn2)CC1`, 17.4%.
For `CC(=O)c1cccc(OCCCC(=O)NCC2CCCN2C)c1` (stereo not drawn), the Percent Effect is 6.04%.
Still for that read-out and setting: with `CN1C(=O)C[C@@H]2[C@@H]1CCN2C(=O)c1ccc[nH]1` the figure was 17.1%.
Same read-out and setting: the value for `Cc1cc(C)n(-c2cncc(N3CCN(C(=O)C(C)(C)C)CC3)n2)n1` was 10.5%; that for `C1CCCN(c2nc(C3CC3)ns2)CC1` was 30.1%.
Still for that read-out and setting: the value for `Cn1cnnc1S(=O)(=O)C1CCN(S(=O)(=O)C2CC2)CC1` was -3.78%; that for `O=C(O)c1ccc(S(=O)(=O)Nc2ccc(Cl)c(F)c2)c(F)c1` was 8.28%; that for `c1ccc(OCCN2CCCC(c3noc(C4CC4)n3)C2)cc1` (stereo not drawn) was 6.37%.
As for `Cn1ccc(C(=O)N2CCN(CCc3ccccc3)CC2)cc1=O`, the Percent Effect was 6.37%.
Still for that read-out and setting: the value for `CN(Cc1cccs1)C(=O)CN1CCCC1Cn1cncn1` (stereo not drawn) was -3.55%.
`CNC(=O)C1(CCCc2ccncc2)CCCN1` (stereo not drawn): the Percent Effect was determined as 1.56%.
As to `c1cn(Cc2nnc(C3CCN(C4CCOCC4)CC3)n2C2CC2)cn1`, the Percent Effect stood at 21.6%.
Still for that read-out and setting: with `COC(=O)CCc1c(C)nc2cc(O)nn2c1C` the figure was 6.61%.
As for `CCN(CC1CCCO1)C(=O)Nc1cc(OC)c(OC)cc1C` (stereo not drawn), the Percent Effect is -8.32%.
Regarding `Cc1noc(C(C)C)c1C(=O)NCC(c1ccsc1)N(C)C` (stereo not drawn), the Percent Effect was 32.5%.
Same read-out and setting: the value for `O=C(Cc1ccccn1)N1C[C@@H]2CC[C@H](C1)N(Cc1ccccc1)C2=O` was 12%.
The same measure, in the same setting: with `COCCn1cc(C(=O)N2CCCC2c2cc(C)no2)ccc1=O` (stereo not drawn) the figure was 1.94%.
Still for that read-out and setting: with `CC(C)c1noc(CCCC(=O)N2CCC(Cc3cccnc3)CC2)n1` the figure was 16.4%; with `Cc1nn(-c2ccccc2)c2c1C(c1ccc(C(=O)O)cc1)CC(=O)N2` (stereo not drawn), 11.5%; with `CC(OCC1CC1)C(=O)N1CCCN(c2ncccc2C#N)CC1` (stereo not drawn), -5.09%.
Regarding `CCN(Cc1ccc2c(c1)OCCO2)S(=O)(=O)N(C)C(C)C`, the Percent Effect turned out to be 9.12%.
Still for that read-out and setting: the value for `CC(C)N(C)C(=O)C1=NOC2(CCN(C(=O)c3ccncc3)C2)C1` (stereo not drawn) was 1.3%; that for `CN1CCCC1c1cccc(Cc2ccccc2F)n1` (stereo not drawn) was 49.3%.
Turning to `Cc1cc(CNc2ccc(C(=O)N3CCCC(C)C3)cc2C)no1` (stereo not drawn), the Percent Effect is 37.9%.
Still for that read-out and setting: with `Cn1nc(C#N)c2c1CN(C(=O)c1cccnc1)CCC2` the figure was 6.32%.
Still for that read-out and setting: with `CCOCCCNC(=O)c1nn(CC)cc1Cl` the figure was 18.8%.

The target of a further assay is T1, Tyrosyl-tRNA synthetase, putative (Trypanosoma cruzi (strain CL Brener)) (UniProt Q4DSP6).
T1 sequence (whole entry): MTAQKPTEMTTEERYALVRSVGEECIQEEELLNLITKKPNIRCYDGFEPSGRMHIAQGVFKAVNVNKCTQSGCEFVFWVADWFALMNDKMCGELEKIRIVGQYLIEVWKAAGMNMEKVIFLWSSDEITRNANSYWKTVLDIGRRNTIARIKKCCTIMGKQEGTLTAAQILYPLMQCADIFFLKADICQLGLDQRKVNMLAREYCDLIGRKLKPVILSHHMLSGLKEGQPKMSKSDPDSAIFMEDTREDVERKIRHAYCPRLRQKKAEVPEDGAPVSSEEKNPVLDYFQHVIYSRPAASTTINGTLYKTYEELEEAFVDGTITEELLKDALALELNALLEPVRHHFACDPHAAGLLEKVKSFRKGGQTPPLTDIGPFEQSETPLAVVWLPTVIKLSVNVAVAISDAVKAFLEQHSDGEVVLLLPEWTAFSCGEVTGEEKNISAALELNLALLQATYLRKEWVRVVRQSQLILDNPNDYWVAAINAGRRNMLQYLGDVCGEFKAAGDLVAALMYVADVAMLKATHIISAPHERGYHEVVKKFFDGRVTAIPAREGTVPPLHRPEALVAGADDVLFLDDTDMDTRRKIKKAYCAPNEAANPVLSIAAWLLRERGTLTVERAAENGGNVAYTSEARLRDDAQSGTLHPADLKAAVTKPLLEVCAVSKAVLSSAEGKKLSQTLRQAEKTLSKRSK
The assay can be described thus: Trypanosoma cruzi tyrosyl tRNA synthetase (TcYRS) _High Tyrosine SOP. Conditions: 30 µM. The assay is classed as functional. On the set-up: scale not given: in the data most compounds retested in dose-response had high values.
With `CC(=O)N1CCCN(Cc2csc(-c3ncccn3)n2)CC1`, the Percent Effect is 6.38%.
On the same count and under the same terms, with `O=C(NCCc1ccn(-c2ccccc2)n1)N1CCC1` the figure was 5.71%.
On the same count and under the same terms, with `O=C(NC1CC1)[C@H]1C[C@@H]2CCN(CCc3ccccc3)C[C@H]2O1` the figure was 1.06%; with `CC1c2ncc(CN3CCN(C)CC3)n2CCN1CC1CC1` (stereo not drawn), 6.25%.
Same read-out and setting: with `O=S(=O)(c1cccs1)N1CC[C@H](O)[C@@H]1Cc1ccncc1` the figure was 4.32%.
`COCc1nc2cc(NCc3ccncc3)ccc2o1`: the Percent Effect came out at 4.95%.
Take `CCn1cc(CN(C)C(=O)c2cccc(CCC(C)(C)O)c2)cn1`: the Percent Effect was 7.1%.
The same measure, in the same setting: the value for `COCCCNC(=O)CCn1nc(C)c2ccccc21` was 3.17%; that for `CCc1nc(CN2CCCC(NCc3ccc(C(N)=O)cc3)C2)no1` (stereo not drawn) was -0.493%.
As for `CCS(=O)(=O)N1CCO[C@H]2[C@H](OCCCn3cccn3)CC[C@@H]21`, the Percent Effect is -4.17%.
As for `Cc1nccn1C1CCCN(C(=O)c2ccc3c(c2)COC3)C1` (stereo not drawn), the Percent Effect came out at 4.95%.
Same read-out and setting: with `Cc1cc(C)n(-c2ccc(CNCc3ccc(OC(C)C)cc3)cn2)n1` the figure was 13.2%.
Still for that read-out and setting: the value for `CCc1nc(C2CCCN2Cc2nc3ccccc3o2)no1` (stereo not drawn) was -2.86%.
Same read-out and setting: with `CC(C)N1CCC(Cc2cc(-c3ccccc3C(=O)O)ncn2)CC1` the figure was 4.3%; with `CC(=O)c1cccc(OCCCC(=O)NCC2CCCN2C)c1` (stereo not drawn), 10.3%.
`CN1C(=O)C[C@@H]2[C@@H]1CCN2C(=O)c1ccc[nH]1`: the Percent Effect came to 1.04%.
Same read-out and setting: the value for `Cc1cc(C)n(-c2cncc(N3CCN(C(=O)C(C)(C)C)CC3)n2)n1` was 3.96%.
The same measure, in the same setting: with `C1CCCN(c2nc(C3CC3)ns2)CC1` the figure was -4.3%.
Still for that read-out and setting: the value for `Cn1cnnc1S(=O)(=O)C1CCN(S(=O)(=O)C2CC2)CC1` was -3.23%.
`O=C(O)c1ccc(S(=O)(=O)Nc2ccc(Cl)c(F)c2)c(F)c1`: the Percent Effect was -13.3%.
With `c1ccc(OCCN2CCCC(c3noc(C4CC4)n3)C2)cc1` (stereo not drawn), the Percent Effect is -4.92%.
On the same count and under the same terms, with `Cn1ccc(C(=O)N2CCN(CCc3ccccc3)CC2)cc1=O` the figure was 12.5%.
Consider `CN(Cc1cccs1)C(=O)CN1CCCC1Cn1cncn1` (stereo not drawn), for which the Percent Effect came out at 7.53%.
`CNC(=O)C1(CCCc2ccncc2)CCCN1` (stereo not drawn): the Percent Effect is 7.53%.
Same read-out and setting: with `c1cn(Cc2nnc(C3CCN(C4CCOCC4)CC3)n2C2CC2)cn1` the figure was 2.73%.
Still for that read-out and setting: the value for `COC(=O)CCc1c(C)nc2cc(O)nn2c1C` was 9.71%; that for `CCN(CC1CCCO1)C(=O)Nc1cc(OC)c(OC)cc1C` (stereo not drawn) was 8.37%; that for `Cc1noc(C(C)C)c1C(=O)NCC(c1ccsc1)N(C)C` (stereo not drawn) was 1.48%.
The same measure, in the same setting: with `O=C(Cc1ccccn1)N1C[C@@H]2CC[C@H](C1)N(Cc1ccccc1)C2=O` the figure was 5.82%.
`COCCn1cc(C(=O)N2CCCC2c2cc(C)no2)ccc1=O` (stereo not drawn): the Percent Effect was 7.94%.
The same measure, in the same setting: the value for `CC(C)c1noc(CCCC(=O)N2CCC(Cc3cccnc3)CC2)n1` was 0.493%.
For the compound `Cc1nn(-c2ccccc2)c2c1C(c1ccc(C(=O)O)cc1)CC(=O)N2` (stereo not drawn), the Percent Effect turned out to be 3.83%.
With `CC(OCC1CC1)C(=O)N1CCCN(c2ncccc2C#N)CC1` (stereo not drawn), the Percent Effect amounted to 6.4%.
Still for that read-out and setting: the value for `CCN(Cc1ccc2c(c1)OCCO2)S(=O)(=O)N(C)C(C)C` was 0%; that for `CC(C)N(C)C(=O)C1=NOC2(CCN(C(=O)c3ccncc3)C2)C1` (stereo not drawn) was 1.04%.
The same measure, in the same setting: with `CN1CCCC1c1cccc(Cc2ccccc2F)n1` (stereo not drawn) the figure was 14%.
For the compound `Cc1cc(CNc2ccc(C(=O)N3CCCC(C)C3)cc2C)no1` (stereo not drawn), the Percent Effect was 5.83%.
Same read-out and setting: with `Cn1nc(C#N)c2c1CN(C(=O)c1cccnc1)CCC2` the figure was -2.12%.
Regarding `CCOCCCNC(=O)c1nn(CC)cc1Cl`, the Percent Effect was determined as 5.29%.
